Some of the results follow. Unmarked numbers belong to inactive results. Rule as the data show it: active = IC50 below about 10 µM; inactive = the rest. Bounds are passed on as bounds.

This test is described as follows: PG9 anti-gp120 antibody binding compounds – biochemical, TR-FRET, HIV-1 gp120 antibody, dose response (AID 651848). The note with it: TR-FRET PG9 antibody-gp120 binding inhibition. A general note: Time-resolved FRET reads energy transfer from a long-lived donor to a nearby acceptor.
Regarding `O=C(Oc1ccccc1)Oc1ccc2c(c1)oc(=O)c1ccccc12`, the IC50 is 25.1 µM.
Under `CC1(C)Cc2ccccc2-c2[nH]c(=S)[nH]c(=O)c21` stands greater than 67.1 µM; under `O=C(Nc1nnc(-c2ccccc2F)s1)c1ccccc1F`, greater than 67.1 µM.
Consider `COC(=O)C1=C(C)N(Cc2ccccc2C(F)(F)F)C(=NCc2ccc(OC)cc2)NC1c1cccc(C(F)(F)F)c1` (configuration not stated), for which the IC50 is greater than 67 µM.
In the case of `S=c1[nH]c2ccccc2c2ccccc12` it was 44.6 µM; in that of `COc1ccc(-c2c(C)nn3c(N4CCC(C(=O)N5CCCCC5)CC4)cc(C)nc23)cc1OC`, greater than 67 µM.
In the case of `Cc1cccc(Nc2nc3c(S(=O)(=O)c4ccccc4)nnn3c3ccccc23)c1C` it was greater than 67 µM.

A word on the IC50: it is the concentration that inhibits the measured activity by half.

Values taken from PubChem BioAssay AID651848 (The Scripps Research Institute Molecular Screening Center, 2012).
